Screens deposited in PubChem by National Center for Advancing Translational Sciences (NCATS).
D2 PAM-1: Beta-Arrestin HTS for Positive Allosteric Modulators of the Human D2 Dopamine Receptor: Potentiators. D(2) dopamine receptor (Homo sapiens), P14416. potentiation, % (concentration not given with the values). hit rate 0.23% among 360,000. DiscoveRx D2 beta-arrestin cells, luminescence, 90 min; 100% = 57 uM dopamine signal; in the data active means potentiation above about 50%
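D2 cells co-treated with compound plus 50 nM dopamine (EC20) for 90 min at 37 deg C to detect potentiation. Beta-arrestin recruitment was read as enzyme-fragment luminescence after 1 h at ambient temperature. Full response was set by 57 uM dopamine.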
B2AR arrestin: qHTS assay of beta-arrestin-biased ligands of beta2-adrenergic receptor | Beta-2 adrenergic receptor (Homo sapiens), P07550 | beta-arrestin recruitment to beta2AR, cell-based reporter | Potency, µM (titrated, usually from 46.1 µM), without a hit: at the highest dose activation, actives largely listed as activators | hit rate 0.02% among 330,000 | AID 492947, 2010; active means well fitted activation curve with a large enough effect;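 further: potency means the concentration at half of the fitted maximal effect; 0% = DMSO controls and full agonism = EC100 isoproterenol or metaproterenol; nearly all actives have a fitted effect of over 65% in size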
Target sequence (P07550 whole entry, looked up): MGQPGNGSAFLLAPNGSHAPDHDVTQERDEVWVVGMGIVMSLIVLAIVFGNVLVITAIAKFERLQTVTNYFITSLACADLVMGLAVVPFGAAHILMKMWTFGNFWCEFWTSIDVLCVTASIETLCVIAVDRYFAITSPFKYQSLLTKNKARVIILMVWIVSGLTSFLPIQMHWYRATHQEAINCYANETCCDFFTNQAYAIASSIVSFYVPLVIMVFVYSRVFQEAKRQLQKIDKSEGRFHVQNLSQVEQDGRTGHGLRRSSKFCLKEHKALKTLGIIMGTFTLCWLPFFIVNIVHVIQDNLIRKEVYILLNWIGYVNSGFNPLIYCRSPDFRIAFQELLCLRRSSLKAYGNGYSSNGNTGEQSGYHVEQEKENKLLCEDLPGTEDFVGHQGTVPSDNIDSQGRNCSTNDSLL
D2 ag-1: HTS Assay for Allosteric Agonists of the Human D2 Dopamine Receptor: Primary Screen for Agonists | D(2) dopamine receptor (Homo sapiens), P14416 | HEK293 T-REx D2 cells, calcium flux agonist mode | activation, % at 2 µM | hit rate 0.53% among 340,000 | AID 485358, 2010;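 active means activation over 3 SD above normal in the single-dose calcium agonist read, cut at about 30% in these data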; further: 0% is about no effect
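Agonism is scored from calcium flux in a force-coupled, inducible HEK293 cell line expressing D2, read kinetically for 180 s after compound addition against dopamine controls.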
D2 PAM-2: HTS Assay for Positive Allosteric Modulators of the Human D2 Dopamine Receptor: Primary Screen for Potentiators; D(2) dopamine receptor (Homo sapiens), P14416; HEK293 T-REx D2, calcium flux, EC20 dopamine potentiation; potentiation, % at 10 µM; hit rate 0.34% among 340,000;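 active means potentiation over 3 SD above the plate norm, cut at about 30% in these data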; further: 0% is about no effect
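Potentiation of an EC20 dopamine calcium response is measured in a force-coupled, tetracycline-inducible Hek293 Trex D2 line. Compound-only kinetic reads over 180 s flag agonists before dopamine addition.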
D2 ag-2: Beta-Arrestin HTS for Positive Allosteric Modulators of the Human D2 Dopamine Receptor: Agonists. DiscoveRx PathHunter D2 beta-arrestin, luminescence, 90 min; 100% = 57 uM dopamine signal. activation, % (test concentration not listed). hit rate 0.084% among 360,000. AID 624465, 2012; in the data active means activation above about 40%
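Agonist mode: compounds alone added to overnight-plated D2 PathHunter cells for 90 min at 37 C, with 57 uM final dopamine (EC100) defining full response. Beta-arrestin recruitment detected by chemiluminescent reagent, read after 1 h at ambient temperature.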
D2 antag: HTS Assay for Allosteric Antagonists of the Human D2 Dopamine Receptor: Primary Screen for Antagonists. HEK293 TREx D2 cells, calcium flux, dopamine EC80. inhibition, % at 10 µM. hit rate 2% among 340,000; in the data active means inhibition above about 30%; inactive means below that, where a call was filed; further: 0% is about no effect
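Dopamine at EC80 is the agonist stimulus; test compounds precede it by 180 s. Calcium flux read kinetically in a force-coupled, inducible HEK293 T-REx D2 cell line.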
* = called active by the depositor; x = no result given; ! = not confirmed by another sample. Hits are enriched below; roughly 2.4% of the tested compounds scored in any of these assays.

SMILES	D2 PAM-1	B2AR arrestin	D2 ag-1	D2 PAM-2	D2 ag-2	D2 antag
CN1CCN(c2ncnc(Cl)c2N)CC1	-11.5	0.1%	0.8	-19.7	-4.2	-17.4
CCn1cc(C(=O)O)c(=O)c2ccc(C)nc21	-6.1	-0.4%	0.5	3.8	-6.3	40.7*!
O=C1NC(=O)C(=Cc2ccc(-c3ccc(F)cc3O)o2)C(=O)N1	-5.9	-0.8%	-1.0	-0.8	-3.3	-4.7
CCN1/C(=C/C=C/C2=[N+](CC)c3ccccc3C2(C)C)C(C)(C)c2ccccc21	-50.3	x	x	x	-4.7	x
CN1/C(=C\C=C\C2=[N+](C)c3ccc4ccccc4c3C2(C)C)C(C)(C)c2ccccc21	x	-0.5%	1.6	27.3	x	39.0*
CCn1cc(C(=O)NCc2ccccc2)c2ccccc21	-19.6	-0.3%	0.8	-32.1	-6.2	5.3
CCCC1=C(C(=O)OCC)C2(C(=O)Nc3ccccc32)C(C#N)=C(N)O1 (configuration not stated)	26.5	-0.5%	-0.2	-8.8	7.2	2.1
COC(=O)C1C(O)CC2CCC1N2C (configuration not stated)	-24.4	0.4%	x	x	3.0	x
CN(C)Cc1c[nH]c2cc([N+](=O)[O-])ccc12	-5.4	x	x	x	-0.2	x
Cc1ccsc1C(=O)C1CCCN(Cc2ccn[nH]2)C1 (configuration not stated)	-28.1	0.4%	0.1	5.3	-2.1	12.1
COc1ccc(OC)c(CN2CCCC(C(=O)c3sccc3C)C2)c1 (configuration not stated)	-26.1	0.0%	-0.1	-25.0	-3.9	51.2*
Cc1ccccc1N1CCN(C2CCCN(C(=O)COc3ccccc3)C2)CC1 (configuration not stated)	-43.6	4.3%	-1.1	-10.0	-4.3	-8.6
COc1cccc(O)c1CN1CCCC(C(=O)c2sccc2C)C1 (configuration not stated)	-31.7	0.0%	0.4	-17.7	-3.8	7.7
CN1CCN(c2c[nH]c(=O)[nH]c2=O)CC1	8.0	2.8%	0.5	13.2	-1.3	35.6*
C[C@H]1CCC[C@H](O)CCCCCc2cc(O)cc(O)c2C(=O)O1	1.7	-0.4%	0.5	7.1	-2.9	32.4*
CN1CCN(c2nc(N)c(Br)c(Cl)n2)CC1	-54.1	-0.5%	1.1	-17.4	-2.5	68.6*
Oc1ccc(C[C@H]2NCCc3cc(O)c(O)cc32)cc1O	-22.4	-0.3%	5.4	-37.3	6.9	84.8*
C/C(=N\Nc1ccccc1)c1c(O)n(Cc2ccccc2)c(=O)[nH]c1=O	56.8*	0.0%	-1.0	7.9	10.9	-10.2
CN1CCN(c2ccccc2N)CC1	-14.2	x	0.7	-5.9	-0.2	-12.5
CCCCn1nnnc1C(c1cccc(OC)c1OC)N1CCC2(CC1)C(=O)NCN2c1ccccc1 (configuration not stated)	-2.4	x	x	x	4.6	x
Cc1ccsc1C(=O)C1CCCN(Cc2cc(C(C)C)n[nH]2)C1 (configuration not stated)	-16.1	-0.2%	-0.7	-32.5	0.3	80.4*
CN1CC(C(=O)c2ccccc2)C(c2ccccc2)C1 (configuration not stated)	-13.9	0.0%	1.5	-28.8	2.8	35.1*
CN1C[C@H](CNC(=O)OCc2ccccc2)C[C@@H]2c3cccc4c3c(cn4C)C[C@H]21	-25.6	0.9%	10.8	-28.2	2.7	77.7*
CCc1ccc(-c2nn(Cc3ccccc3)cc2C=O)cc1	0.2	-0.5%	0.9	-4.2	-6.8	35.0*
